According to paper PMC5540273 (PLoS ONE, 2017):
Several values for one entry are separate records, joined by “and”; a condition that tells them apart may be missing. Equal values may be shown once. Read-outs that look alike come from different tables or passages of the source.

How the values were obtained:
Conditions in all cases: concentration: 1 μM, replicates: in singlicate, n = 1
YANK3 = tested on: T1, YANK3
T1 construct: gene STK32C

YES = tested on: T2, YES
T2 construct: gene YES1

YSK1 = tested on: T3, YSK1
T3 construct: gene STK25

YSK4 = tested on: T4, YSK4
T4 construct: gene MAP3K19

ZAK = tested on: ZAK
ZAP70 = tested on: ZAP70
p38-alpha = tested on: T5, p38-alpha
T5 construct: gene MAPK14

p38-beta = tested on: T6, p38-beta
T6 construct: gene MAPK11

p38-delta = tested on: p38-delta
p38-gamma = tested on: T7, p38-gamma
T7 construct: gene MAPK12
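Note: KINOMEscan kinase panel screen.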

SMILES	%Inh (YANK3) [%]	%Inh (YES) [%]	%Inh (YSK1) [%]	%Inh (YSK4) [%]	%Inh (ZAK) [%]	%Inh (ZAP70) [%]	%Inh (p38-alpha) [%]	%Inh (p38-beta) [%]	%Inh (p38-delta) [%]	%Inh (p38-gamma) [%]	%Inh (YANK3; 1 µM)	%Inh (YES; 1 µM)	%Inh (YSK1; 1 µM)	%Inh (YSK4; 1 µM)	%Inh (ZAK; 1 µM)	%Inh (p38-alpha; 1 µM)	%Inh (p38-delta; 1 µM)	%Inh (p38-gamma; 1 µM)	%Inh (ZAP70; 1 µM)	%Inh (p38-beta; 1 µM)
Nc1nc(-c2ccc3c(N)n[nH]c3c2)cc(N2CCCC2)n1 [GSK2227430]	0	0	9	36	0	0	0	0	25	0	–	–	–	–	–	–	–	–	–	–
Cc1nnc(-c2ccc3ncc(-c4ccc(S(C)=O)cc4)n3c2)o1 (stereo not drawn)	5	0	0	3	0	0	9	1	7	10	–	–	–	–	–	–	–	–	–	–
CN(C(=O)c1ccc(-c2cc(-c3c[nH]nc3-c3ccccn3)ccn2)cc1)C1CCOCC1 [GW810083]	0	0	0	0	18	13	10	3	5	0	–	–	–	–	–	–	–	–	–	–
COc1cc2ncn(-c3cc(OCc4sccc4Cl)c(C(N)=O)s3)c2cc1OC [GSK448459]	0	6	0	89	0	0	0	0	23	0	–	–	–	–	–	–	–	–	–	–
COc1ccc(CNC(=O)NC2CCN(c3ccnc(Nc4ccc(OC)cc4)n3)C2)cc1 (stereo not drawn) [GSK1379727]	8	3	0	36	0	0	11	0	8	45	–	–	–	–	–	–	–	–	–	–
Cc1nnc(-c2ccc3occ(-c4ccc(C(C)O)cc4)c3c2)o1 (stereo not drawn)	0	3	0	19	46	1	10	13	0	1	–	–	–	–	–	–	–	–	–	–
Cc1ccc(C(=O)NCC(N)=O)cc1-n1c(C)cc(OCc2ccc(F)cc2F)c(Br)c1=O	6	16	0	0	24	0	100	100	18	8	–	–	–	–	–	–	–	–	–	–
COC(=O)Nc1nc2cc(Oc3ccc(NC(=O)Nc4cc(F)ccc4F)cc3)ccc2[nH]1.Cl [GW701424]	0	11	13	53	98.8	71	37	0	29	13	–	–	–	–	–	–	–	–	–	–
COCCNC(=O)c1ccc(-c2cc(C(=O)NC3CC3)cc(F)c2C)cc1 [GW868318]	22	4	0	33	23	0	100	94	0	29	–	–	–	–	–	–	–	–	–	–
Cc1ccc(NC(=O)c2ccnc(N3CCN(C)CC3)c2)cc1-c1ccc(C(=O)NCC2CC2)cc1 [GW775604]	0	0	19	0	0	0	32	35	10	0	–	–	–	–	–	–	–	–	–	–
CC(C)Oc1ccc2c(-c3ccnc(Nc4ccc(N5CCN(C)CC5)cc4)n3)cnn2n1 [GW696155]	0	54	71	99.8	0	65	17	0	72	62	–	–	–	–	–	–	–	–	–	–
O=C(Nc1n[nH]c2cc(-c3cccc(F)c3)ccc12)C1CC1 [SB-735464]	0	1	0	82	8	0	1	7	0	15	–	–	–	–	–	–	–	–	–	–
c1ccc(-c2n[nH]cc2-c2ccnc3ccccc23)nc1 [GW271431]	18	21	1	28	28	0	29	0	52	0	–	–	–	–	–	–	–	–	–	–
NCC(NC(=O)c1cc(-c2cn[nH]c2)c(-c2ccnc3[nH]ccc23)s1)c1ccccc1.O=C(O)C(F)(F)F.O=C(O)C(F)(F)F (stereo not drawn) [GSK1325775]	8	0	24	99.8	4	0	10	0	10	27	–	–	–	–	–	–	–	–	–	–
NCCNS(=O)(=O)c1ccc(-c2ccnc3[nH]ccc23)cc1 [GSK977617]	–	–	–	–	–	0	–	0	–	–	8% and 0%	11% and 0%	32% and 25%	98.1% and 97.3%	18% and 0%	0% and 8%	65% and 49%	29% and 55%	–	–
Cc1cccc(-c2nc(-c3ccc(S(C)(=O)=O)cc3)sc2-c2ccncc2)c1	23	0	18	9	30	0	92.4	0	19	12	–	–	–	–	–	–	–	–	–	–
Cn1ccc2ncnc(Oc3ccc(NC(=O)Nc4ccncc4)c(Cl)c3)c21	9	0	3	0	0	7	0	18	4	8	–	–	–	–	–	–	–	–	–	–

SMILES	%Inh (YANK3) [%]	%Inh (YES) [%]	%Inh (YSK1) [%]	%Inh (YSK4) [%]	%Inh (ZAK) [%]	%Inh (ZAP70) [%]	%Inh (p38-alpha) [%]	%Inh (p38-beta) [%]	%Inh (p38-delta) [%]	%Inh (p38-gamma) [%]	%Inh (YANK3; 1 µM)	%Inh (YES; 1 µM)	%Inh (YSK1; 1 µM)	%Inh (YSK4; 1 µM)	%Inh (ZAK; 1 µM)	%Inh (p38-alpha; 1 µM)	%Inh (p38-delta; 1 µM)	%Inh (p38-gamma; 1 µM)	%Inh (ZAP70; 1 µM)	%Inh (p38-beta; 1 µM)
COc1ccc(Nc2nccc(N3CCC(NC(=O)Nc4cc(C)ccc4C)C3)n2)cc1 (stereo not drawn) [GSK1379741]	8	13	0	19	5	0	0	0	47	0	–	–	–	–	–	–	–	–	–	–
Cc1c2ccc(N(C)c3ccnc(Nc4cccc(S(N)(=O)=O)c4)n3)cc2nn1Cc1ccccc1.Cl.Cl [GW787226]	0	50	24	25	17	0	0	2	0	35	–	–	–	–	–	–	–	–	–	–
COc1ccc(S(=O)(=O)NC2CCN(c3cc(C)nc(Nc4cccc(C#N)c4)n3)CC2)cc1.O=C(O)C(F)(F)F [GSK1653539]	0	4	20	0	0	0	9	0	28	0	–	–	–	–	–	–	–	–	–	–
CC(C)(CN)c1nc(-c2ccc(Cl)c(O)c2)c(-c2ccncc2)[nH]1.O=C(O)C(F)(F)F [SB-477794]	–	–	–	–	–	–	–	–	–	–	86% and 83%	88% and 86%	6% and 96.1%	87% and 65%	100% and 59%	99.8% and 99.3%	29% and 0%	19% and 63%	58% and 0%	53% and 58%
NS(=O)(=O)c1cccc(-c2ccc3ncc(N4CCOCC4)nc3c2)c1 [GSK1535721]	1	7	15	89	3	0	9	0	21	0	–	–	–	–	–	–	–	–	–	–
Cc1c(Cn2c(C)nn3c(=O)cc(N4CCOC(C)C4)nc23)cccc1C(F)(F)F (stereo not drawn) [GSK2344444]	13	3	0	9	0	0	0	0	17	0	–	–	–	–	–	–	–	–	–	–
O=c1cc(N2CCOCC2)nc2n(Cc3cccc4ccccc34)ccn12 [GSK2333389]	38	2	0	15	3	0	0	0	16	0	–	–	–	–	–	–	–	–	–	–
CN(C1=C(c2ccccc2)C(=O)NC1=O)c1ccccc1 [SB-334860]	17	17	21	9	79	0	0	5	22	5	–	–	–	–	–	–	–	–	–	–
O=c1cc(N2CCOCC2)nc2n(Cc3cccc(Cl)c3Cl)c(C3CC3)nn12 [GSK2358994]	0	9	0	0	12	10	0	8	4	23	–	–	–	–	–	–	–	–	–	–
O=c1cc(N2CCOCC2)nc2n(Cc3cccc(C(F)(F)F)c3)ccn12 [GSK2297543]	0	9	0	0	8	0	0	0	21	11	–	–	–	–	–	–	–	–	–	–
Cc1nnc(-c2ccc(C)c(-c3ccc(C(=O)Nc4ccc(NS(C)(=O)=O)cc4)cc3)c2)o1 [GW702865]	17	11	0	0	0	15	99.7	70	17	0	–	–	–	–	–	–	–	–	–	–
CC(C)(C)n1cnc2c(N)ncnc21 [SKF-97359]	0	27	0	0	0	21	0	0	0	2	–	–	–	–	–	–	–	–	–	–
O=C(NOCC1CC1)c1ccc(F)c(F)c1Nc1ccc(I)cc1Cl	0	0	0	0	0	0	0	19	0	0	–	–	–	–	–	–	–	–	–	–
[2H]C([2H])(c1cccc(C(F)(F)F)c1C)n1ccn2c(=O)nc(N3CCOCC3)cc12 [GSK2336394]	0	7	0	26	4	24	0	0	46	0	–	–	–	–	–	–	–	–	–	–
Cl.Oc1cccc(Nc2ccnc3cc(-c4ccncc4)ccc23)c1 [GW494601]	0	94.6	7	91.7	84	2	50	0	25	0	–	–	–	–	–	–	–	–	–	–
COc1cc(Nc2nccc(N3CCC(NC(=O)c4cccc(NC(C)=O)c4)C3)n2)cc(OC)c1OC (stereo not drawn) [GSK1379754]	0	18	3	19	0	0	0	0	0	0	–	–	–	–	–	–	–	–	–	–
